Measurements taken from PubChem BioAssay (NCATS).
Records with an inconclusive call do not appear. Values without a mark were called inactive. Active and inactive are the calls of the source. Calls follow the shape of the dose curve; as a rule, active = well fitted inhibition curve with a large enough effect; inconclusive = small, poorly fitted or top-dose-only effect; inactive = flat fitted curve, though single readings scatter.

Target: Ubiquitin carboxyl-terminal hydrolase 1 (Homo sapiens) (UniProt O94782)
Assay: Inhibitors of USP1/UAF1: Pilot qHTS (AID 504865); also: nearly all actives have a fitted effect of over 35% in size; also: potency is read from the fitted curve at half-maximal effect;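 as to activity change, negative = inhibition: rhodamine fluorescence freed from ubiquitin-rhodamine substrate followed over time; top concentration of the series differs between compounds; % is scaled to controls: 0 for no effect and ±100 for the full control effect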
Conditions: purified USP1/UAF1, Ub-rhodamine cleavage fluorescence; series mostly up to 114 µM; activity change, negative = inhibition: at the top concentration
How it was run: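 USP1/UAF1 complex (1nM) preincubated with compound 15 min at room temperature, then Ub-Rho substrate (150nM final) added. Fluorescence read kinetically at 480/540 nm, 6 reads every 60 seconds. Buffer: 50mM HEPES pH 7.8, 0.5mM EDTA, 0.1 mg/ml BSA, 1mM TCEP, 0.01% Tween-20.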

Chain of Ubiquitin carboxyl-terminal hydrolase 1 (Homo sapiens) (O94782 whole entry, looked up): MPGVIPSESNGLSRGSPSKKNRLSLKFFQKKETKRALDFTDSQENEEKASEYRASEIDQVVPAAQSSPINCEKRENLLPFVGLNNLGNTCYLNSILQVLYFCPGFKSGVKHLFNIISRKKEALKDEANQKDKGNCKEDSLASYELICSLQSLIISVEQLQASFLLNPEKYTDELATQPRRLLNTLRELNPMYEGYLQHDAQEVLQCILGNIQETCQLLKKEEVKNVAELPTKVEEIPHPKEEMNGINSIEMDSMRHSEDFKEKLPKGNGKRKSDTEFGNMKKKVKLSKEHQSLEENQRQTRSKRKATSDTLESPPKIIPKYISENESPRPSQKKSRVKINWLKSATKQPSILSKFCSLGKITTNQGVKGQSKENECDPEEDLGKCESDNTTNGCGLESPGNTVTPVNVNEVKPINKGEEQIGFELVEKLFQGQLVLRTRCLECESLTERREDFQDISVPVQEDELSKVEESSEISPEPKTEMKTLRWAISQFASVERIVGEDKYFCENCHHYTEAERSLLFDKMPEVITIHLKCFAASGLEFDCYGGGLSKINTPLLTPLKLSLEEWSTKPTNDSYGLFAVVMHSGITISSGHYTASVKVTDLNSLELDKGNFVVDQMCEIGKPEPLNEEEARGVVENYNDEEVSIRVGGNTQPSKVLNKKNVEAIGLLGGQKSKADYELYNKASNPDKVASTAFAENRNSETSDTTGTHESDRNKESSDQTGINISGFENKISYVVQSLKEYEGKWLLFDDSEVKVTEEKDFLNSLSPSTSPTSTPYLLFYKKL

First: O=c1cc(-c2ccc(O)cc2)oc2cccc(O)c12
Second: COc1c2ccoc2c(OC)c2oc(=O)ccc12
The “activity change, negative = inhibition” value of the first is lower: -12.5% for the first, -8.25% for the second.

Compared with `CC[C@H](/C=C/[C@@H](C)[C@H]1CC[C@H]2C3CC=C4C[C@@H](O)CC[C@]4(C)C3CC[C@]12C)C(C)C` (stereo not given in full), `C[C@]12CCC(=O)C=C1CCC1C2C(O)C[C@]2(C)C1CC[C@]2(O)C(=O)COC(=O)CCC(=O)O` (stereo not given in full) is higher in “activity change, negative = inhibition” value: -6.12% for the first, -2.38% for the second.

For `Nc1nc2c(ncn2C2CC(O)C(CO)O2)c(=O)[nH]1` (stereo not given), the “activity change, negative = inhibition” value was 2.1%.

In the case of `c1ccc(-c2csc(-c3nc4ccccc4[nH]3)n2)cc1`, the Potency is reported as 22.4 µM (active).
`C=C1c2cccc(O)c2C(O)=C2C(=O)[C@]3(O)C(O)=C(C(N)=O)C(=O)C(N(C)C)C3C(O)C12` (stereo not given in full) was tested, and the Potency was 39.8 µM (active).

Target: Luciferin 4-monooxygenase (Photinus pyralis) (UniProt P08659)
Assay: Biochemical firefly luciferase enzyme assay for NPC (AID 624030);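 also: purified P. pyralis luciferase at 10 nM with luciferin and ATP substrate; 0% = DMSO and -100% = full luciferase inhibition by PTC124 control; nearly all actives have a fitted effect of over 70% in size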
Conditions: purified P. pyralis luciferase, luminescence, 5 min; series mostly up to 58.6 µM; activity change, negative = inhibition: at the top concentration
How it was run: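 Counter-screen for direct inhibition of the luciferase enzyme by approved-drug library compounds, run at 10 nM enzyme in 50 mM Tris acetate (final). Luminescence was read within 5 min of enzyme-buffer addition and normalized to PTC124 versus DMSO (0%).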

Chain of Luciferin 4-monooxygenase (Photinus pyralis) (P08659 whole entry, looked up): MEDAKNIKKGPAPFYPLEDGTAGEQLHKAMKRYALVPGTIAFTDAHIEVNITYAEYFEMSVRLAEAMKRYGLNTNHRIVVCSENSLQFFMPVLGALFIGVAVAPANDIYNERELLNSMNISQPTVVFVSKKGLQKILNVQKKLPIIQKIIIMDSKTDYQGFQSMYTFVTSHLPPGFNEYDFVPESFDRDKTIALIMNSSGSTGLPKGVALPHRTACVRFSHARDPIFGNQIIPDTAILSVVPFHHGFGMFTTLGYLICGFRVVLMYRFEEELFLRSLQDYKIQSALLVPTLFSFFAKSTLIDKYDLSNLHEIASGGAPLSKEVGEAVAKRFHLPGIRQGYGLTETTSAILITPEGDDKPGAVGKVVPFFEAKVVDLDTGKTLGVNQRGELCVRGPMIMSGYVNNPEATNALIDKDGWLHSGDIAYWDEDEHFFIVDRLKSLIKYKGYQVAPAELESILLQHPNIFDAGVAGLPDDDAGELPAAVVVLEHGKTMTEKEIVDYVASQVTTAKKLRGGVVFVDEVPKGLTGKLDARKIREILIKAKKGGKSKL

Compared with `CC1CC2C3CCC4=CC(=O)C=C[C@@]4(C)[C@]3(F)C(O)C[C@]2(C)[C@]1(O)C(=O)COP(=O)(O)O` (stereo not given in full), `CN(C)c1ccc(O)c2c1C[C@@H]1C[C@H]3C(N(C)C)C(=O)C(C(N)=O)=C(O)[C@@]3(O)C(=O)C1=C2O` (stereo not given in full) is lower in “activity change, negative = inhibition” value: 29.4% for the first, -4.18% for the second.

`C[N+]1(C)C2CCC1CC(OC(=O)C(O)c1ccccc1)C2` (stereo not given) was tested, and the “activity change, negative = inhibition” value was 1.26%.
